Most compounds without a hit are left out; they make up all but 2.4% or so of the library.
Pol kappa inh-1: blocks human DNA polymerase kappa activity; hit rate 0.53% among 400,000; purified Pol kappa, fluorescent DNA synthesis assay, 10 min; Potency, µM (series often up to 107 µM), inactives show top-dose activity, negative = inhibition, most hits filed as inhibitors; AID 588579; note: potency is the fitted concentration of half-maximal effect; % is set by controls: 0 for no effect and ±100 for the full control effect
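Here, compound and 10 nM enzyme are combined for 15 min at room temperature; adding 50 nM substrate (final) starts DNA synthesis, tracked by fluorescence at 0 and 10 min against buffer-only wells.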
Pol beta inh: blocks human DNA polymerase beta activity | Pol beta primer extension/strand displacement, fluorescence kinetic | Potency, µM (doses to about 114 µM), for the others: at the top dose activity change, negative = inhibition, hits mostly inhibitors | hit rate 1.3% among 340,000; note: potency is the fitted concentration of half-maximal effect; % is set by controls: 0 for no effect and ±100 for the full control effect
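Values derive from four-parameter Hill fits of normalized kinetic data: reads at 0 and 10 min following addition of 50 nM substrate to 10 nM Pol beta preincubated 15 min with compound.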
POLI inh: DNA polymerase iota (human) inhibition | hit rate 1% among 390,000 | Potency, µM (series often up to 115 µM), inactives show at the highest dose activity, negative = inhibition, actives largely listed as inhibitors | Pol iota fluorescent replication assay, 10 min | AID 588590; note: potency is the fitted concentration of half-maximal effect
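Pol iota at 10 nM preincubated 15 min with compounds at room temperature; reaction started with fluorescent substrate, 50 nM final. Fluorescence read kinetically at 0 and 10 min; buffer-only wells as negative control.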
WRN helicase inh: blocks human WRN helicase | hit rate 0.46% among 360,000 | Q14191 | Potency, µM (titrated, usually from 114 µM), for inactives: at the top dose activity change, negative = inhibition, hits mostly inhibitors | WRN helicase unwinding, fluorescent forked duplex, kinetic; note: potency is the fitted concentration of half-maximal effect; % is set by controls: 0 for no effect and ±100 for the full control effect; nearly all actives have a fitted effect of over 55% in size
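Kinetic fluorescence helicase assay: unwinding of a quenched forked DNA duplex (100 nM final) with 2 mM ATP final raises red fluorescence (525/598 nm). Compounds sat 15 min at room temperature with 20 nM WRN beforehand.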
FEN1 inh-1: inhibitors of human flap endonuclease 1; Recombinant FEN1 flap cleavage, fluorescence, 15 min; Potency, µM (top dose mostly 114 µM), for the others: at the top dose activity change, negative = inhibition, most hits filed as inhibitors; P39748; hit rate 0.35% among 390,000; AID 588795; note: potency is the fitted concentration of half-maximal effect; % is set by controls: 0 for no effect and ±100 for the full control effect; nearly all actives have a fitted effect of over 65% in size
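Recombinant FEN1 (10 nM) was preincubated with pin-transferred compounds for 15 min at room temperature, then flap DNA substrate (50 nM final) was added. Plates were read at 0 and 15 min, and normalized concentration–response data were fitted to a four-parameter Hill equation.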
Pol eta inh-1: blocks human DNA polymerase eta activity; recombinant Pol eta, fluorescent DNA replication assay; Potency, µM (series often up to 114 µM), inactives show at the highest dose activity change, negative = inhibition, usual class: inhibitors; hit rate 1.2% among 390,000; Q9Y253; note: potency is the fitted concentration of half-maximal effect; % is set by controls: 0 for no effect and ±100 for the full control effect
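Pol eta at 10 nM preincubated with compounds 15 min at room temperature; reaction started with fluorescent substrate (50 nM final) and read kinetically at 0 and 10 min.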
Pol iota confirm: Human Pol iota inhibitor confirmatory assay; shares compounds with Pol kappa inh-1; Pol iota primer extension, TAMRA/BHQ fluorescence; Potency, µM, usual class: inhibitors; hit rate 77% among 1,500; AID 720496; note: potency is the fitted concentration of half-maximal effect
GALK confirm: galactokinase (human) inhibition, confirmation. Potency, µM (series often up to 115 µM), without a hit: top-dose activity, negative = inhibition, most hits filed as inhibitors. shares compounds with Pol eta inh-1. purified GALK, Kinase-Glo ATP depletion luminescence. hit rate 70% among 150. AID 2015
Redox cycling: redox cycling activity in phenol red-HRP assay; shares compounds with Pol eta inh-1; Phenol red-HRP H2O2 redox cycling, absorbance 600 nm; Potency, µM (top dose mostly 115 µM), without a hit: at the highest dose activity change, negative = H2O2 signal, actives largely listed as inhibitors; hit rate 40% among 150; AID 2035
HEK293 viability: counter-screen for GALK inhibitors: HEK293 cell cytotoxicity. shares compounds with Pol eta inh-1. HEK-293 viability, ATP luminescence (CellTiter-Glo), 24/48 h. Potency, µM (titrated, usually from 46.1 µM), without a hit: top-dose activity change, negative = cytotoxicity, most hits filed as inhibitors. hit rate 10% among 170; note: potency is the fitted concentration of half-maximal effect; % is set by controls: 0 for no effect and ±100 for the full control effect
Pol kappa inh-2: Pol kappa (human) inhibition, cherry-pick confirmation. shares compounds with Pol eta inh-1. purified Pol-kappa, fluorescent strand-displacement substrate. Potency, µM, most hits filed as inhibitors. hit rate 76% among 920. AID 720501; note: potency is the fitted concentration of half-maximal effect
Pol eta inh-2: Pol eta (human) inhibition, cherry-pick confirmation. shares compounds with Pol eta inh-1. Pol eta primer extension, TAMRA/BHQ fluorescence, 10 min. Potency, µM, actives largely listed as inhibitors. hit rate 64% among 2,600; note: potency is the fitted concentration of half-maximal effect
FEN1 inh-2: confirmation of human FEN1 inhibitors; FEN1 flap cleavage, TAMRA/BHQ2 fluorogenic DNA substrate; hit rate 79% among 880; shares compounds with FEN1 inh-1; AID 720498; Potency, µM, actives largely listed as inhibitors; note: potency is the fitted concentration of half-maximal effect; nearly all actives have a fitted effect of over 60% in size
Active calls of the source: *; ? = inconclusive; · = no result shown; [ ] = dose if it differs, or a comment. Calls come from the whole dose curve; as a rule, active = well fitted curve in the direction sought with a large enough effect; inconclusive = small, poorly fitted or top-dose-only effect, or another doubt; inactive = no such curve, though single readings can be large; an effect the other way counts as inactive or inconclusive.

SMILES | Pol kappa inh-1 | Pol beta inh | POLI inh | WRN helicase inh | FEN1 inh-1 | Pol eta inh-1 | Pol iota confirm | Pol eta inh-2 | FEN1 inh-2 | others
CCOc1ccc(S(=O)(=O)Nc2cc(SCC(=O)O)c(O)c3ccccc23)cc1 | -31.9% | ? | 10µM* | 79.4µM* | ? | 44.7µM* | ? | ? | 67.5*
O=C(COc1ccccc1[N+](=O)[O-])Nc1ccc2oc(=O)ccc2c1 | 6.5% | -10.5% | -9.3% | -5.1% | 19.5% | 2.9% | · | · | ·
COc1cc(/C=N/N2C(=O)CSC2=S)cc(Br)c1O | 39.8µM* | 35.5µM* | ? | 50.1µM* | 79.4µM* | 25.1µM* | ? | 67.5* | 42.6* | Pol kappa inh-2=37.7*
O=C(O)c1cc(O)c2c(c1)C(=O)c1cccc(O)c1C2=O | 50.1µM* | 11.2µM* | 39.8µM* | 26.7µM* | ? | 50.1µM* | 67* | 75.7* | 4.26* | Pol kappa inh-2=47.4*
Cc1ccc(-c2cc(C(=O)N/N=C/c3ccccc3O)n[nH]2)o1 | -1.0% | -28.2% | 22.8% | -2.3% | 8.1% | -14.6% | · | · | ·
COc1ccc2c([N+](=O)[O-])c(Cl)[nH]c2c1 | 50.1µM* | -19.5% | 11.2µM* | -20.1%[11.6 µM] | 17.8µM* | 20µM* | 37.7* | 26.9* | 33.8*
O=C(O)CSc1cc(NS(=O)(=O)c2cccc([N+](=O)[O-])c2)c2ccccc2c1O | ? | 79.4µM* | 3.16µM* | 39.8µM* | 3.16µM* | 22.4µM* | 26.7* | 26.9* | 75.7* | GALK confirm=33.5µM*;Redox cycling=21.1µM*;HEK293 viability=-16.1%
Fc1ccc(C2=Nc3cccc4cccc(c34)N2)cc1 | -1.3% | -19.5% | -11.4% | 12.1% | -10.4% | 4.1% | · | · | ·
COc1ccc(S(=O)(=O)N(CC(=O)N2CCC(C)CC2)c2ccc(C)cc2)cc1 | -15.8% | 6.5% | 7.8% | · | -4.3% | -11.7% | · | · | ·
COc1ccc(Cn2c(C)nc3c(c2=O)c2nc4ccccc4nc2n3Cc2ccco2)cc1 | 35.5µM* | · | 3.16µM* | 8.44µM* | 39.8µM* | 8.91µM* | 13.4* | 30.1* | ?
Fc1cc(F)c2nc(Nc3nc4cc5c(cc4s3)OCO5)sc2c1 | ? | ? | ? | 28.2µM* | ? | 2.82µM* | ? | · | 42.6*
Cc1ccc(CNC(=O)C2CCN(c3nc4ccc(C)cc4[nH]3)CC2)cc1 | -4.6%[60.1 µM] | 13.7% | 1.1% | · | 7.0% | -12.9% | · | · | ·
